The values below come from PubChem BioAssay (NCATS).

Several values for one entry are separate records, joined by “and”; a condition that tells them apart may be missing. Equal values may be shown once. A number with no mark means an inactive call. Results filed as inconclusive are left out. Activity calls are given as the source filed them. Unless noted, calls come from the whole dose curve; as a rule, active = well fitted curve in the direction sought with a large enough effect; inconclusive = small, poorly fitted or top-dose-only effect, or another doubt; inactive = no such curve, though single readings can be large; an effect the other way counts as inactive or inconclusive.

Experiment [1] can be described thus: Cell Viability - Jurkat (AID 426;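 active = dose-dependent loss of cell ATP signal giving a full or clear fitted curve, ranked by lower potency value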; note: potency is the fitted concentration of half-maximal effect). Particulars: qHTS. The method, boiled down:
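qHTS, 1536-well; Jurkat E6-1, 5000 cells/well, complete medium; cpd 40 hr, 37 °C; CellTiter-Glo 20 min RT; luminescence. AC50 by Hill fit.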
(In general: qHTS replaces the single test concentration by a dilution series.)

A short description of experiment [2]: Cell Viability - NIH 3T3 (AID 541).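 Note: plate controls were DMSO alone for no effect and tamoxifen positive control for full effect; nearly all actives have a fitted effect of over 25% in size.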 Conditions: NIH 3T3 cell viability, qHTS; activity change, negative = cytotoxicity: at 92.2 µM (top of the series). The method, boiled down: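 Luminescent ATP signal (CellTiter-Glo) served as the viability read-out after NIH 3T3 cells were exposed to compounds over a concentration range for 40 hr at 37 °C. Hill-equation modelling of concentration-response data gave AC50.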

A short description of experiment [3]: Cell Viability - SH-SY5Y (AID 544).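 For viability change, negative = cytotoxic: 0% = DMSO alone and -100% = 100 µM tamoxifen.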 Note: nearly all actives have a fitted effect of over 55% in size. Note: potency is the fitted concentration of half-maximal effect. Particulars: SH-SY5Y neuroblastoma cell viability; viability change, negative = cytotoxic: at 92.2 µM (top of the series). Summed up:
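Luminescent ATP read-out (CellTiter-Glo) measures loss of viable SH-SY5Y neuroblastoma cells after 40 hr compound exposure at 37 °C. AC50 values derive from standard Hill modelling of qHTS concentration-response data.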

Experiment [4] can be described thus: Cellular Toxicity (caspase-3) BJ (AID 658). Particulars: BJ fibroblasts, luminescence; Potency: caspase-3 activation; series mostly up to 91.7 µM. Summed up:
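Readout: Caspase-Glo 3/7 luminescence increase in BJ cells after 16 hr treatment at 37 °C. Staurosporine and tamoxifen served as positive controls; AC50 values came from Hill modelling of data normalized to DMSO and 10 uM staurosporine.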

Experiment [5] is described as follows: Cellular Toxicity (caspase-3) MRC-5 (AID 659). Conditions: MRC-5 cells, luminescence, normalized: DMSO 0%, 10 µM staurosporine 100%; series mostly up to 91.7 µM. Summed up:
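Concentration-dependent caspase 3/7 activation is measured in human normal lung fibroblasts (MRC-5) following 16-hour treatment. AC50 values come from standard Hill-equation modeling of luminescence normalized to DMSO and 10 uM staurosporine.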

Experiment [6] concerns the target Cytochrome P450 3A4 (Homo sapiens) (UniProt P08684). Put plainly: qHTS Assay for Inhibitors and Substrates of Cytochrome P450 3A4 (AID 884). Note: % is set by controls: 0 for no effect and ±100 for the full control effect; nearly all actives have a fitted effect of over 50% in size. Particulars: recombinant CYP3A4, Luciferin-PPXE luminescence; series mostly up to 57.1 µM. Summed up:
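20 nM human CYP3A4 with 25 uM Luciferin-PPXE (at KM) in 200 mM KPO4, preincubated 10 min with compound; NADPH regeneration started a 60 min RT reaction. Luciferin detected by luminescence, normalized to 57 uM ketoconazole as full inhibition.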

Experiment [7] addresses Glucocorticoid receptor (Homo sapiens) (UniProt P04150). Kind of experiment: qHTS assay for small molecule agonists of glucocorticoid receptor signaling (AID 588532; active = well fitted curve in the direction sought with a large enough effect in the signal ratio, with a control signal flat; the % refers to the signal ratio;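 note: 100% = dexamethasone at 0.1 µM and 0% = DMSO only wells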). Particulars: HeLa MMTV-bla, beta-lactamase ratio, agonist, 18 h; active compounds read high; percent of dexamethasone control, DMSO zero. Summed up:
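Using MMTV-bla HeLa cells in medium with 1% stripped FBS and 25 mM HEPES, compounds were titrated and incubated overnight-length (18 h). Beta-lactamase cleavage of CCF4 was quantified by dual-emission fluorescence.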

Experiment [8] addresses Vitamin D3 receptor (Homo sapiens) (UniProt P11473). Put plainly: qHTS assay for small molecule agonists of vitamin D receptor signaling (AID 588543; calls by dose curve;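 note: 0% = DMSO basal and 100% = reference agonist control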). Particulars: HEK293T VDR-UAS-bla, beta-lactamase ratio, 16 h; series mostly up to 76.8 µM. The method, boiled down: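 β-lactamase reporter, VDR-UAS-bla HEK293T, agonist mode. Cells plated 5 h at 37 °C, compound titration 16 h at 37 °C, CCF4 dye 2 h RT, ratio 460/530 nm. Hill fit → EC50, efficacy vs 50 nM 1α,25-(OH)2D3.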

Experiment [9] addresses Thyroid hormone receptor beta (Homo sapiens) (UniProt P10828). Kind of experiment: qHTS assay for small molecule agonists of thyroid hormone receptor beta signaling (AID 588545; calls by dose curve). Conditions: TR-UAS-bla GripTite HEK 293, beta-lactamase ratio, agonist mode, 18 h; series mostly up to 76.7 µM. Summed up:
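Cells (2500/well) were seeded, incubated 4 hrs at 37 C, dosed with a compound series, incubated 18 hrs, loaded with CCF4 dye for 2 hrs at RT, then read for fluorescence. Data were scaled between DMSO (0%) and 10 nM T3 (100%).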

For experiment [10], the target named is Voltage-gated inwardly rectifying potassium channel KCNH2 (Homo sapiens) (UniProt Q12809). Put plainly: qHTS Assay for Small Molecule Inhibitors of the Human hERG Channel Activity (AID 588834).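 Note: top concentration of the series differs between compounds; % is set by controls: 0 for no effect and ±100 for the full control effect; lower thallium flux fluorescence means stronger hERG block; nearly all actives have a fitted effect of over 50% in size.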 Conditions: U2OS BacMam hERG, FluxOR thallium flux fluorescence; series mostly up to 92.2 µM. The method, boiled down:
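Concentration-response qHTS measuring drop in thallium-sensitive dye signal. U2OS cells carrying BacMam hERG; compound exposure ~10 min, then stimulation buffer and 2 min read at 1 sec intervals.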

Experiment [11] can be described thus: qHTS assay for small molecule agonists of the antioxidant response element (ARE) signaling pathway (AID 651741; active = well fitted activation curve with a large enough effect in the signal ratio; the % refers to the signal ratio; note: potency is the fitted concentration of half-maximal effect; for activation: % of control where 0% means no effect). Conditions: HepG2 ARE-bla reporter, beta-lactamase FRET ratio, 16 h; series mostly up to 96 µM. Summed up: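 Quantitative HTS in HepG2 cells stably expressing an ARE-beta-lactamase reporter; 16 h compound exposure at 37 C, followed by 2 h room-temperature incubation with LiveBLAzer B/G FRET substrate and fluorescence measurement.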

Experiment [12] can be described thus: qHTS assay for small molecule activators of the nuclear factor-kappa B (NF-kB) signaling pathway (AID 651749; active = well fitted activation curve with a large enough effect in the signal ratio; the % refers to the signal ratio; note: % of control where 0% means no effect). Particulars: NF-kB-bla ME-180 cells, beta-lactamase FRET ratio, 16 h; active compounds read high. Summed up:
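Readout: beta-lactamase reporter driven by an NF-kB response element, detected fluorescently as loss of FRET. Cells were the ME-180 line, treated 16 hr at 37C with pin-transferred compound.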

Experiment [13] in a line: qHTS assay for small molecule disruptors of the mitochondrial membrane potential - 1 hr assay (AID 651754; calls by dose curve; note: nearly all actives have a fitted effect of over 35% in size; note: potency is the fitted concentration of half-maximal effect). Particulars: series mostly up to 92.2 µM. The method, boiled down:
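HepG2, 2,000 cells/well, overnight attachment; cpd or DMSO 1 hr, 37C/5% CO2; Mito-MPS dye 30 min, 37C; fluorescence monomer (490/535) and aggregate (540/590).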

Experiment [14] concerns the target Tumor necrosis factor (Homo sapiens) (UniProt P01375). Put plainly: qHTS assay to identify small molecules that stimulate Tumor Necrosis Factor-alpha (TNF-alpha) secretion (AID 651757; active = well fitted curve in the direction sought with a large enough effect in the signal ratio; the % refers to the signal ratio; note: 0% is about no effect). Conditions: Human cells, HTRF 665/615 ratio; series mostly up to 92.2 µM. The method, boiled down:
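Read-out is HTRF, a TR-FRET sandwich of cryptate- and XL665-labeled anti-TNF-alpha antibodies detecting cytokine secreted by THP-1 cells. Cells had been incubated with test compounds at 37 C for 17 hrs beforehand.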

Experiment [15] can be described thus: qHTS assay for small molecule antagonists of the retinoid-related orphan receptor gamma (ROR-gamma) signaling pathway - cell viability counter screen (AID 720652; active = well fitted curve in the direction sought with a large enough effect in the repeat runs; an effect the other way counts as inactive or inconclusive;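 note: compound exposure lasted 16 hr before ATP read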; note: potency is the fitted concentration of half-maximal effect; for activity change, negative = cytotoxicity: % is set by controls: 0 for no effect and ±100 for the full control effect). Conditions: RORgamma reporter cell line viability counter screen; series mostly up to 92.2 µM. The method, boiled down:
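Luminescence from CellTiter-Glo after 30 min at room temperature reported cellular ATP as the cytotoxicity measure. Cells were the CHO reporter line with doxycycline-induced ROR-gamma expression, exposed to compound for 16 hr at 37 C.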

Experiment [16] can be described thus: qHTS assay for small molecule activators of the human pregnane X receptor (PXR) signaling pathway (AID 720659; call rule not given here; note: 0% is about no effect). Particulars: DPX-2 HepG2 CYP3A4-luciferase, 24 h; series mostly up to 92.3 µM.
A short description of experiment [17]: Cell Viability - Hek293 (AID 427;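 active = compounds whose dose-response curve shows a full or clear partial loss of cell viability, called from curve shape rather than a numeric limit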;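 note: potency is the fitted concentration of half-maximal effect; cells exposed to compound for 40 hours at 37 °C before reading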). Particulars: qHTS. Summed up:
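HEK293 cells in complete medium were exposed to compound for 40 hr at 37 °C, then cellular ATP was read by CellTiter-Glo luminescence. Data were normalized to DMSO (basal) and 100 uM tamoxifen (100% inhibition), and AC50 came from Hill fits.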

The nature of experiment [18]: qHTS assay for small molecule activators of the p53 signaling pathway (AID 651743; active = well fitted activation curve with a large enough effect in the signal ratio, not every such curve was filed as active; the % refers to the signal ratio; note: potency is the fitted concentration of half-maximal effect; for activation: % of control where 0% means no effect). Particulars: HCT-116 p53RE-bla, beta-lactamase FRET ratio, 16 h; activation: active compounds read high. Summed up:
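Read-out is fluorescence intensity from the LiveBLAzer B/G FRET substrate, added for 2 hours at room temperature after HCT-116 p53RE-bla cells had been incubated with compounds for 16 hours at 37 C.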

Experiment [19] concerns the target Nuclear receptor ROR-gamma (Homo sapiens) (UniProt P51449). Kind of experiment: qHTS assay for small molecule antagonists of the retinoid-related orphan receptor gamma (ROR-gamma) signaling pathway (AID 651802). Note: nearly all actives have a fitted effect of over 60% in size. Note: potency is the fitted concentration of half-maximal effect. Particulars: ROR-gamma antagonist cell reporter assay; series mostly up to 92.2 µM. The method, boiled down: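 CHO, TET-inducible ROR + RORE-LUC reporter, 1536-well qHTS. Compound pinned, doxycycline added, 16hr 37C/5% CO2. ONE-Glo, 30 min RT, luminescence; signal drop scored as antagonism.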

The target in experiment [20] is Vitamin D3 receptor (Homo sapiens) (UniProt P11473). Put plainly: qHTS assay for small molecule antagonists of vitamin D receptor signaling (AID 588541; calls by dose curve;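 note: receptor activated by calcitriol during compound treatment; % is set by controls: 0 for no effect and ±100 for the full control effect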). Particulars: HEK293T VDR-UAS-bla, beta-lactamase ratio, antagonist mode; series mostly up to 76.7 µM. The method, boiled down:
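Antagonist-mode beta-lactamase reporter assay: HEK293T VDR-UAS-bla cells were exposed to titrated compound alongside 1-alpha,25-dihydroxyvitamin D3 at 3 nM final for 16 h. Values were normalized to the 50 nM agonist control and DMSO basal, with IC50 and efficacy from Hill equation fits.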

Voltage-gated inwardly rectifying potassium channel KCNH2 (Homo sapiens), sequence (Q12809 whole entry, looked up): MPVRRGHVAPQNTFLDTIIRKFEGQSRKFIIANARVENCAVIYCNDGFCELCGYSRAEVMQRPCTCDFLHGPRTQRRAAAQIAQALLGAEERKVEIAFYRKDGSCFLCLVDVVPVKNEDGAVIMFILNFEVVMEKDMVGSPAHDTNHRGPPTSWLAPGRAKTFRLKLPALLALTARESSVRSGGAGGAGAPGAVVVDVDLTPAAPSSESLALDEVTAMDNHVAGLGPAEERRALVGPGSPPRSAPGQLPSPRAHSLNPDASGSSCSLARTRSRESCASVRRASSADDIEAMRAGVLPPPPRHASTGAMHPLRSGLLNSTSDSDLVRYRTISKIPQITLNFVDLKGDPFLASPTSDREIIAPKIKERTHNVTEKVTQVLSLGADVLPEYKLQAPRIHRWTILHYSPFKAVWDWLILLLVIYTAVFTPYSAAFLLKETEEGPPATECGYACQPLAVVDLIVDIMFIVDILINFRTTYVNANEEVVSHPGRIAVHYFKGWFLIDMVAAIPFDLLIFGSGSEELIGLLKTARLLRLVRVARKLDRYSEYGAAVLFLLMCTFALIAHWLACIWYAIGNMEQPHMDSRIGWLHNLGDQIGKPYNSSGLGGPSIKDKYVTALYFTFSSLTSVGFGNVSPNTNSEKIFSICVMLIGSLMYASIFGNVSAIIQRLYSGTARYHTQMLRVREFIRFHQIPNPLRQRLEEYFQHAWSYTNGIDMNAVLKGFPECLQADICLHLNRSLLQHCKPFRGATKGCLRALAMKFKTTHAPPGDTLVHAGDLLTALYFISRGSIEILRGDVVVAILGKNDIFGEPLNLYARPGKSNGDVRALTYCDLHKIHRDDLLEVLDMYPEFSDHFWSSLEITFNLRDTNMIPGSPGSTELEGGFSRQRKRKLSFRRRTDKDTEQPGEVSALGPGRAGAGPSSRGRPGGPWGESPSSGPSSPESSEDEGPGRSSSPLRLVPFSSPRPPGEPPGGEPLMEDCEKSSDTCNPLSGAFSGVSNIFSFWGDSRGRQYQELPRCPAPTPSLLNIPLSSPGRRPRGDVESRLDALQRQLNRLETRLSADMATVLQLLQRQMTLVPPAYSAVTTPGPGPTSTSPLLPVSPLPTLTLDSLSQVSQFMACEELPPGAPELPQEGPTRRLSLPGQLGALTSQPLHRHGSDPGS
Nuclear receptor ROR-gamma (Homo sapiens), sequence (P51449 whole entry, looked up): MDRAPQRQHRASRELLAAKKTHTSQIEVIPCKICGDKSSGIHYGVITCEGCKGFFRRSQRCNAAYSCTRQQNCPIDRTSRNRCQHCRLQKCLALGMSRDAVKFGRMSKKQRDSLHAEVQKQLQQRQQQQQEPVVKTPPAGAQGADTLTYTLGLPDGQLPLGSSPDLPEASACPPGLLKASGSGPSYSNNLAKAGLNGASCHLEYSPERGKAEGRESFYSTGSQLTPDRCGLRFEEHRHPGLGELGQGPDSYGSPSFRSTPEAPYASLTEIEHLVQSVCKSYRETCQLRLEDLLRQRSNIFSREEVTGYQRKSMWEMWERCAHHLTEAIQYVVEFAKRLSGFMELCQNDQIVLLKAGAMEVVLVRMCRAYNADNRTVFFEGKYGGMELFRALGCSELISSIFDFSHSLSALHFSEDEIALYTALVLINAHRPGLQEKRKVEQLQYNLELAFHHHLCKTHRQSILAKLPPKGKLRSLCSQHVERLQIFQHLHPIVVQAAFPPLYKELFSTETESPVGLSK
Vitamin D3 receptor (Homo sapiens), sequence (P11473 whole entry, looked up): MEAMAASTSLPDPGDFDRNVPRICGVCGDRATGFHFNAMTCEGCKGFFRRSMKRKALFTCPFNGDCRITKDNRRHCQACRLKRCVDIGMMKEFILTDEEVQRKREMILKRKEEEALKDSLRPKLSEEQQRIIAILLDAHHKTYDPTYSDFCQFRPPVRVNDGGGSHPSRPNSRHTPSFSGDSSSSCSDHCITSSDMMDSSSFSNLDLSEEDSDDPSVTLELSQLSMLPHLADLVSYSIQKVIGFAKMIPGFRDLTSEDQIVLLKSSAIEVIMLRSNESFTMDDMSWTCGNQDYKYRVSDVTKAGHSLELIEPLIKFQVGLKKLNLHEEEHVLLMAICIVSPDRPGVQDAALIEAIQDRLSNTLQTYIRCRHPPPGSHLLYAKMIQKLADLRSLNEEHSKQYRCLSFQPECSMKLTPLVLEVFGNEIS
Cytochrome P450 3A4 (Homo sapiens), sequence (P08684 whole entry, looked up): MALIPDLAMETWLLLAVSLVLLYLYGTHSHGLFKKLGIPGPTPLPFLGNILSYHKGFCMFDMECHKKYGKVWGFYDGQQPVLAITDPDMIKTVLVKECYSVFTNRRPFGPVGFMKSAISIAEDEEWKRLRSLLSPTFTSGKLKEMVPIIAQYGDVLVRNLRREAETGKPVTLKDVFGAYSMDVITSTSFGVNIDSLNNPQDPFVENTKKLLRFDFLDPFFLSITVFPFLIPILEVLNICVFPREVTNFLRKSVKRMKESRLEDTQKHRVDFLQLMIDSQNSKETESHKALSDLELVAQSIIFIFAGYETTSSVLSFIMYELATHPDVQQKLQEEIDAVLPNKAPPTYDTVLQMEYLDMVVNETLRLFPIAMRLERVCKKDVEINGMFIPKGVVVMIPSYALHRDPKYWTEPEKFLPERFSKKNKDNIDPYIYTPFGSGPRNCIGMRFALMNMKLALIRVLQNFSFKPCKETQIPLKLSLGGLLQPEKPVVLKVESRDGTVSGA
Tumor necrosis factor (Homo sapiens), sequence (P01375 whole entry, looked up): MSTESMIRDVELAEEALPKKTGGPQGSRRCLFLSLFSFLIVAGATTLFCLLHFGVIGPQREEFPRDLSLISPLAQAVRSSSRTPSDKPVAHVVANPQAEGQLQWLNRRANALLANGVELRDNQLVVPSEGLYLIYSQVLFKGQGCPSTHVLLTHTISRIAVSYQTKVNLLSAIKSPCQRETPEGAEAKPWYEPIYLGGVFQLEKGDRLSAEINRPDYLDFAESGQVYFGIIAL
Glucocorticoid receptor (Homo sapiens), sequence (P04150 whole entry, looked up): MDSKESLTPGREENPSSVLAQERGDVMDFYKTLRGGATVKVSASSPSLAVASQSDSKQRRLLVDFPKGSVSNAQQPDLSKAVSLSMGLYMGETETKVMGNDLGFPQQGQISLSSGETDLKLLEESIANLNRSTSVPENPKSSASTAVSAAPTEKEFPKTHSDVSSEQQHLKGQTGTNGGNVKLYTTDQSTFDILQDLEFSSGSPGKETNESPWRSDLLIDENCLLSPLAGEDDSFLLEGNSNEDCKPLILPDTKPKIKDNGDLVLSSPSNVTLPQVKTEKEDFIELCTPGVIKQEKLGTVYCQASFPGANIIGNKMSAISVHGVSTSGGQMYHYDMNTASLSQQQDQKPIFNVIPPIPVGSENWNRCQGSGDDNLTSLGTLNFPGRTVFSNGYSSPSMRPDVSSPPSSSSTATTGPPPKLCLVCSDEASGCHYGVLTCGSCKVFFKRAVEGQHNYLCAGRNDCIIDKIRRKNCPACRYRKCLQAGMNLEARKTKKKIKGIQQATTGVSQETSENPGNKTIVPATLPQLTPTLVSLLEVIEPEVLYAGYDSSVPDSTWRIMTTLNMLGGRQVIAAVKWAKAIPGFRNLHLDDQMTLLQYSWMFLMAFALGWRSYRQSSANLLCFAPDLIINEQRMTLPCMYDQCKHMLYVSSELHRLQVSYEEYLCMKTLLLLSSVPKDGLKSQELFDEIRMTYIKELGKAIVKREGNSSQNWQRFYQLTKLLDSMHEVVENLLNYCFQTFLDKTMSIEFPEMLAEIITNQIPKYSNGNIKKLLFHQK
Thyroid hormone receptor beta (Homo sapiens), sequence (P10828 whole entry, looked up): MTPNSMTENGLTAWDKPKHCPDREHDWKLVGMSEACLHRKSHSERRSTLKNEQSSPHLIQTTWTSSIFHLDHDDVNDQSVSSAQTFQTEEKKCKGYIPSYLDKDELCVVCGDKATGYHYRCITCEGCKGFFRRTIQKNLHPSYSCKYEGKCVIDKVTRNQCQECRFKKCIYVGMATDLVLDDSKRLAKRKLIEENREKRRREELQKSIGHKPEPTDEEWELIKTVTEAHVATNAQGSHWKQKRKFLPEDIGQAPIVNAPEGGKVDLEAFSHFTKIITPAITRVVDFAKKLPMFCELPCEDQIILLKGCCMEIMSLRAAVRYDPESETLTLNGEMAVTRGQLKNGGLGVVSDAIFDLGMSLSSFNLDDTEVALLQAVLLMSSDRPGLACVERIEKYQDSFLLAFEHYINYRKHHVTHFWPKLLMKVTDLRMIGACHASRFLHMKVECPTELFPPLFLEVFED

On to `C/C=C/C=C/C=O`, for which the Potency in [1] is 29.4 µM (active); in experiment [3], 31.6 µM (active); in [11] it was 37.6 µM (active); in experiment [15], 29.8 µM (active). Besides, the activity change, negative = cytotoxicity in [2] is -142% (active). Also, the Potency entry in experiment [4], in [6], in [8], in experiment [9], in [10] and in experiment [13] was “inactive” throughout. Further, the Potency result in experiment [14] was “inactive”. The compound was called inactive in experiment [5] and in [16]. The figures for the activation in experiment [7] and in [12] were -0.282% and -1.3%, respectively.
Turning to `O=C(O)/C=C/c1ccc(/C=C/C(=O)O)cc1`, the Potency in experiment [1] and in experiment [17] was above 92 µM in each case. Also, the Potency entry in experiment [3], in [4], in experiment [6], in experiment [11], in [13] and in [19] was “inactive” throughout. Further, the Potency entry in experiment [15] was “inactive”. For the same compound, the outcome in experiment [5] and in experiment [16] was inactive. Further, the activation in experiment [7] was 12.3%; in experiment [18], 1.28%; in experiment [12], -0.449%.
Regarding `CCCCCCc1ccc(-c2ccc(C#N)cc2)cc1`, the Potency in experiment [1] and in [17] was above 92 µM each time. In experiment [2], the activity change, negative = cytotoxicity is -12.5%. The Potency result in [3], in experiment [4], in experiment [9], in [13] and in experiment [14] was “inactive” each time. The activation was -6.81% in experiment [7] and 1.83% in experiment [18]. Also, the outcome in experiment [16] was inactive.
`c1ccc(CSCc2ccccc2)cc1`: the Potency in [1] and in experiment [17] was above 92 µM in each case. The activity change, negative = cytotoxicity in [2] was -18.8%. Also, the Potency entry in experiment [3], in [4], in experiment [6], in [20], in [8] and in experiment [9] was “inactive” in each case. In addition, the Potency entry in experiment [11], in experiment [13], in [14], in experiment [19] and in [15] was “inactive” in each case. Besides, the outcome in experiment [5] and in experiment [16] was inactive. The activation in experiment [7] was -4.65%; in experiment [18] it was -0.938%; in experiment [12], -0.1%.
Consider `Oc1ccc(O)c2c(O)cccc12`, for which the Potency in experiment [1] is 30 µM (active); in experiment [11], 42.2 µM (active); in experiment [13], 23.7 µM (active); in experiment [19], 66.8 µM (active). Further, in experiment [2], the activity change, negative = cytotoxicity was -29%. In addition, the Potency entry in [4], in experiment [6], in [8], in [9] and in experiment [10] was “inactive” each time. For the same compound, the activation in [7] is -3.75%; in experiment [18] it was -2.36%. Besides, the outcome in experiment [16] was inactive.
For `CCCCCCN`, the Potency in experiment [1] and in experiment [17] was above 92 µM throughout. For the same compound, in experiment [2], the activity change, negative = cytotoxicity was -9.38%. For the same compound, the Potency entry in experiment [3], in [4], in experiment [6], in experiment [20], in experiment [8] and in experiment [9] was “inactive” each time. For the same compound, the Potency result in experiment [10], in [13], in experiment [14], in [19] and in experiment [15] was “inactive” throughout. Moreover, the result in experiment [5] and in [16] was inactive. The activation in experiment [18] was -1.84%; in experiment [12] it was -0.245%.
As for `Cc1c2ccccc2c(C)c2c1ccc1ccccc12`, the Potency was 36.6 µM (active) in experiment [1]; 7.94 µM (active) in experiment [3]; 10.6 µM (active) and 24.3 µM (active) in experiment [11]; 44.7 µM (active) in [18]; 37.6 µM (active) in experiment [13]; 13.3 µM (active) in [19]. Besides, in experiment [2], the activity change, negative = cytotoxicity was -137% (active). In addition, the Potency entry in [10] and in [14] was “inactive” each time.
Turning to `CC(=O)Nc1cccc(C)c1`, the Potency in experiment [1] and in experiment [17] was above 92 µM throughout. The activity change, negative = cytotoxicity in experiment [2] is -12.7%. Further, the Potency result in [4], in experiment [6], in experiment [20], in experiment [10], in [11] and in [13] was “inactive” in each case. Moreover, the Potency result in [14], in experiment [19] and in [15] was “inactive” throughout. In addition, the call in [5] and in experiment [16] was inactive. Further, the activation in experiment [7] was -1.44%; in [18], 0.223%; in experiment [12] it was -1.12%.
